Hits are enriched below; roughly 8.1% of the tested compounds scored in any of these assays.
KB-3-1 cytotox: qHTS assay for MDR1-selective chemotherapeutics: Primary screen using the parental adenocarcinoma cell KB-3-1. Potency, µM (top dose mostly 46.1 µM), usual class: cytotoxic. KB-3-1 viability, CellTiter-Glo ATP luminescence, 72 h. hit rate 1.4% among 400,000; also: % is scaled to controls: 0 for no effect and ±100 for the full control effect; nearly all actives have a fitted effect of over 60% in size
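Cytotoxicity in the drug-sensitive parental line KB-3-1 was scored as loss of CellTiter-Glo luminescence following 72 h incubation with compound. Values come from curve fitting of normalized concentration-response data.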
MCF10A rereplic: A quantitative high throughput screen for small molecules that induce DNA re-replication in MCF 10a normal breast cells; MCF 10A DNA re-replication, Hoechst nuclear intensity, 48 h; Potency, µM (highest dose often 46.1 µM), inactives show at the highest dose activity, positive = re-replication, most hits filed as activators; hit rate 2.9% among 350,000; AID 624296, 2012; also: % of control where 0% means no effect; nearly all actives have a fitted effect of over 50% in size
KB-V1 cytotox: qHTS assay for MDR1-selective chemotherapeutics: Primary screen using the drug-selected MDR subline cells KB-V1; Potency, µM (top dose mostly 46.1 µM), actives largely listed as cytotoxic; hit rate 3.4% among 400,000; AID 1347076, 2019; KB-V1 MDR cells viability, CellTiter-Glo, 72 h; also: % is scaled to controls: 0 for no effect and ±100 for the full control effect; nearly all actives have a fitted effect of over 60% in size
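qHTS viability screen in drug-selected KB-V1 MDR cells: 72 h compound treatment at 37 degrees C, ATP luminescence end point.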
SW480 rerep: A quantitative high throughput screen for small molecules that induce DNA re-replication in SW480 colon adenocarcinoma cells; SW480 DNA re-replication, Hoechst DNA content imaging, 48 h; Potency, µM (highest dose often 46.1 µM), for the others: top-dose re-replication activation, usual class: activators; hit rate 1.8% among 340,000; AID 624297, 2012; also: % of control where 0% means no effect; nearly all actives have a fitted effect of over 55% in size
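SW480 cells exposed to compounds for 48 hr at 37 C, 5% CO2, then Hoechst-stained 40 min. Nuclear DNA content imaged by fluorescence scanning (405 nm excitation, 500-530 nm emission); re-replication scored as increased high-intensity nuclei.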
ELG1 repair inh: qHTS screen for small molecules that inhibit ELG1-dependent DNA repair in human embryonic kidney (HEK293T) cells expressing luciferase-tagged ELG1. HEK293T ELG1-luciferase reporter, luminescence, 16 h; DNA damage induced by 5-fluorouridine. Potency, µM (series often up to 46.1 µM), for the others: at the top dose activity change, negative = inhibition, usual class: inhibitors. hit rate 2.3% among 330,000; also: % is scaled to controls: 0 for no effect and ±100 for the full control effect; nearly all actives have a fitted effect of over 55% in size
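Cells (2,000 per well) received 5-fluorouridine plus test compound or DMSO and were incubated 16 hr at 37 °C, 5% CO2. Luciferase activity was read by luminescence 30 min after ONE-Glo addition; signal suppression marked inhibition of damage-induced ELG1 function.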
Active calls of the source: *; i = inactive; ? = inconclusive; / = not tested or not shown. Calls follow the shape of the dose curve; as a rule, active = well fitted curve in the direction sought with a large enough effect; inconclusive = small, poorly fitted or top-dose-only effect, or another doubt; inactive = no such curve, though single readings can be large; an effect the other way counts as inactive or inconclusive. Potency is read from the fitted curve at half-maximal effect.

SMILES | KB-3-1 cytotox | MCF10A rereplic | KB-V1 cytotox | SW480 rerep | ELG1 repair inh
CCOc1cc(C(=O)NCCN2C(=O)S/C(=C\c3cccnc3)C2=O)cc(OCC)c1OCC | i | -7% | i | 23% | 18µM*
CC1=C(CC/C(C)=N/NC(N)=S)C(C)(C)CCC1 | ? | 13µM* | i | 11µM* | ?
CC(C)c1onc(C(=O)N2CCN(c3ccc(F)cc3)CC2)c1[N+](=O)[O-] | i | 0% | i | 21µM* | 12%
Cc1nnc(SC(C)C(=O)Nc2ccc(S(=O)(=O)N3CCCCCC3)cc2)s1 (stereo unspecified) | i | 14% | 16µM* | -3% | ?
c1ccc(-c2nnc(-c3ccccc3)o2)cc1 | i | 20% | i | 5% | ?
CCOC(=O)C1=CCN(S(=O)(=O)c2ccc(C)cc2)C1c1cccc(F)c1 (stereo unspecified) | i | / | ? | / | /
CC/C(=N\NS(=O)(=O)c1ccc(C)cc1)c1ccco1 | i | 2% | i | -9% | -3%
CCOc1ccc(S(=O)(=O)n2cc(-c3ccc(F)cc3)c(N)n2)cc1 | i | 2% | 16µM* | -7% | -3%
O=C(Nc1nc(-c2ccccn2)cs1)c1cccc(S(=O)(=O)N2CCOCC2)c1 | ? | 19% | i | 0% | 4%
N=c1c2c(n(Cc3ccc(Br)cc3)c3c1CCC3)CCCC2 | 0.65µM* | ? | i | -2% | -5%
CN(C)c1ccc(C(CNS(=O)(=O)c2ccc(F)cc2)c2c[nH]c3ccccc23)cc1 (stereo unspecified) | ? | 21µM* | ? | 12% | -20%
Cc1nnc(NC(=O)c2ccc3c(c2)C(=O)N(CC2CCCO2)C3=O)s1 (stereo unspecified) | i | 12µM* | i | ? | ?
CCCCOC(=O)c1ccc(NC(=O)c2ccoc2C)cc1 | i | ? | 10µM* | -2% | -3%
CCCS(=O)(=O)c1c(S(=O)(=O)CCC)c2c(C)cccn2c1C(=O)N/N=C/c1cc(O)cc(O)c1 | ? | ? | i | 6.5µM* | -15%
COc1cccc(-c2nn(-c3ccccc3)cc2/C=C\C(=O)c2cccs2)c1 | i | ? | ? | ? | ?
COc1ccccc1-c1nn(-c2ccccc2)cc1C(=O)NCC(c1ccco1)N1CCCC1 (stereo unspecified) | i | 15% | i | -7% | -18%
COc1ccc(Oc2nc(-c3ccccn3)ncc2OC)cc1 | i | -9% | i | -7% | -28%
CCN(C(=O)CSc1nc2nc(C)cc(C)n2n1)c1ccccc1 | i | 1% | ? | 1% | 11%
Cc1ccc(-n2ncc3c2CC(C)(C)CC3NC(=O)c2cc[n+]([O-])cc2)cc1 (stereo unspecified) | i | -2% | i | ? | ?
COCCOC(=O)C1=C(C)NC(C)=C(C(=O)OC/C=C/c2ccccc2)C1c1cccc([N+](=O)[O-])c1 (stereo unspecified) | / | -2% | / | 30µM* | /
CCOC(=O)CCCc1ccc(/C(C)=N/NC(=S)NC)cc1 | i | 8% | i | 29% | -14%
CCCCN1C(=O)/C(=C/C=C2\Oc3ccccc3N2CC)SC1=S | i | 2% | i | -4% | 11%
c1ccc(-c2csc3ncnc(NCCCN4CCOCC4)c23)cc1 | i | 0% | 8.2µM* | -3% | ?
O=[N+]([O-])c1ccc(/C=N/NC(=S)Nc2ccc(Cl)cc2Cl)s1 | ? | ? | ? | 21µM* | 8.2µM*
CN1CCN(CCCNC(=O)c2ccc(/C=C3\Sc4ccccc4N(Cc4ccccc4F)C3=O)cc2)CC1 | i | 16µM* | i | 21µM* | -9%
O=C(NC1CCN(S(=O)(=O)c2cccc(Cl)c2)CC1)C1CCCCC1 | i | 0% | ? | 2% | 9%
Cc1cccc(N(C(=O)Cn2nnc3ccccc32)C(C(=O)NC(C)(C)C)c2ccsc2)c1 (stereo unspecified) | i | 1% | ? | -2% | ?
O=C(Nc1ccc(OC(F)(F)F)cc1)Nc1cccc([N+](=O)[O-])c1 | 12µM* | 12µM* | 16µM* | ? | ?
